VDR inhibitor: blocks the human vitamin D receptor; P11473; VDR-SRC2-3 peptide fluorescence polarization, 2 h; Potency, µM, without a hit: max response, negative = inhibition, hits mostly inhibitors; actives 0.93% (n = 400,000); AID 504847
Target sequence (P11473 whole entry, looked up): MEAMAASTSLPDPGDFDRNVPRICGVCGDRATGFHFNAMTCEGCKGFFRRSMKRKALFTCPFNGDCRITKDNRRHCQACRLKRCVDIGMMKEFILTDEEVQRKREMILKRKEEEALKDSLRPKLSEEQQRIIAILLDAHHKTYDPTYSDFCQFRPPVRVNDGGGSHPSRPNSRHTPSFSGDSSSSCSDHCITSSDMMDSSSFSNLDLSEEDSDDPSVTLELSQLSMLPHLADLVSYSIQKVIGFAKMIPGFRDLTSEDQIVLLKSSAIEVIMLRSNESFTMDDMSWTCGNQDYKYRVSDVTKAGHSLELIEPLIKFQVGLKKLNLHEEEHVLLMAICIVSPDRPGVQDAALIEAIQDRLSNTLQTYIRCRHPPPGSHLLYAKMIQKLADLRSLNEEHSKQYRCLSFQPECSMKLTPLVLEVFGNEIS
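After 23 nl compound addition and a short centrifugation, plates sat for 2 hours at ambient temperature; polarization of fluorescence then indicated loss of VDR binding to peptide SRC2-3.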
PLK1 PBD block: inhibitors of human PLK1 polo-box domain binding. P53350. Plk1 PBD binding of FITC phosphopeptide, fluorescence polarization. Potency, µM, for the others: max response, negative = inhibition, usual class: inhibitors. actives 2.8% (n = 360,000). AID 720504; also: series mostly up to about 57 µM; nearly all actives have a fitted effect of over 65% in size
ALOX12 inh: blocks human arachidonate 12S-lipoxygenase. P18054. purified 12hLO, xylenol orange hydroperoxide absorbance. Potency, µM (doses to about 108 µM), inactives show at the top dose activity change, negative = inhibition, actives largely listed as inhibitors. actives 1.1% (n = 580,000). AID 1671190
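Purified human 12hLO (150 nM final) in 25 mM Hepes, 0.01% Triton X-100, pH 7.0 was preincubated 15 min at room temperature with compound. Then 40 uM arachidonic acid was added, 30 min. Hydroperoxide was read by Fe-XO absorbance ratio 573/405 nm.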
Sfp inh: inhibitors of Bacillus subtilis Sfp phosphopantetheinyl transferase | Q9F4F7 | Biochemical Sfp PPTase activity, qHTS | Potency, µM, inactives show largest response in the series, negative = inhibition, usual class: inhibitors | actives 3.5% (n = 310,000);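 also: the enzyme is Sfp with the accession as filed and its product quenches rhodamine fluorescence; 0% = enzyme reaction without inhibitor and -100% = no enzyme wells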
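Step 1, compound plus 15 nM Sfp-PPTase, 15 min, room temperature. Step 2, add rhodamine-CoA (5 uM) and BHQ-2-YbbR (12.5 uM). Step 3, read 525/598 nm fluorescence at 0 and 30 min.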
The depositor's hits bear a star; [ ] = remark or other dose. Most compounds without a hit are left out; they make up all but 4.2% or so of the library. Calls follow the shape of the dose curve; as a rule, active = well fitted curve in the direction sought with a large enough effect; inconclusive = small, poorly fitted or top-dose-only effect, or another doubt; inactive = no such curve, though single readings can be large; an effect the other way counts as inactive or inconclusive. Unless noted, % is scaled to controls: 0 for no effect and ±100 for the full control effect; potency is read from the fitted curve at half-maximal effect.

Screening CCc1nnc(NC(=O)CSc2nc(-c3ccc(OC)cc3)ns2)s1 returned VDR inhibitor -7%, PLK1 PBD block -4%, ALOX12 inh -6% and Sfp inh 5%.
For COc1ccc2c(c1)OC[C@H]1[C@H]2N2C(=O)CN(CC3CCCO3)C(=O)[C@@]2(C)[C@H]1c1ccccc1 (some centres undefined) the results were VDR inhibitor 1%, PLK1 PBD block -6% and ALOX12 inh -6%.
For O=C(NCc1ccncc1)C1CCCCC1 the results were VDR inhibitor -26%, PLK1 PBD block 27µM*, ALOX12 inh -1% and Sfp inh 21%.
O=C(NC(=S)Nc1ccc(S(=O)(=O)Nc2nccs2)cc1)c1ccc(F)c(F)c1 was read as VDR inhibitor -14%, PLK1 PBD block -15%, ALOX12 inh 10µM* and Sfp inh -9%.
CC(/C=C/c1ccccc1)=N\NC(=O)c1ccc(C)cc1 was read as ALOX12 inh -9%.
Screening COCCCNC1=C(Cl)C(=O)c2ccccc2C1=O returned VDR inhibitor 19%, PLK1 PBD block -16%, ALOX12 inh -36% and Sfp inh 1%.
Screening CN(CCCC(=O)NCc1ccco1)S(=O)(=O)c1ccccc1 returned VDR inhibitor -6%, PLK1 PBD block -5%, ALOX12 inh -15% and Sfp inh 13%.
CCN1CCN(Cc2c(O)ccc3c2O/C(=C\c2ccccc2)C3=O)CC1 was read as VDR inhibitor 14%, PLK1 PBD block -14%, ALOX12 inh 2% and Sfp inh 8%.
Screening O=C(/C=C/c1ccccc1)NC(=S)Nc1ccc(N2CCOCC2)c(Cl)c1 returned VDR inhibitor 7%, PLK1 PBD block -2%, ALOX12 inh -2% and Sfp inh 20%.
`COc1cccc(NC(=O)c2cc3ccc(O)cc3oc2=O)c1` gave ALOX12 inh 5%.
`CC1=C(C(N)=O)C(c2cccs2)NC(=S)N1` (centres undefined) gave VDR inhibitor inconclusive, PLK1 PBD block 27µM*, ALOX12 inh inconclusive and Sfp inh 19%.
`CC(=O)Nc1ccc(SCC(=O)c2cc(C)ccc2C)cc1` gave VDR inhibitor -14%, PLK1 PBD block 19µM*, ALOX12 inh -10% and Sfp inh -4%.
COc1cc(S(=O)(=O)NCc2ccccn2)ccc1Cl was read as VDR inhibitor inconclusive, PLK1 PBD block 24µM*, ALOX12 inh -10% and Sfp inh 7%.
Cc1ccc(/C=N/n2c(-c3ccccc3)n[nH]c2=S)cc1 was read as VDR inhibitor -17%, PLK1 PBD block -15%, ALOX12 inh inconclusive and Sfp inh -1%.
`CN1CCN(c2ccccc2NC(=O)c2ccc(-c3ccc(Cl)cc3Cl)o2)CC1` gave VDR inhibitor -25%, PLK1 PBD block 2%, ALOX12 inh -3% and Sfp inh 56µM*.
COCCCn1c(SCC(N)=O)nnc1-c1ccccc1 was read as VDR inhibitor 2%, PLK1 PBD block -11%, ALOX12 inh 2% and Sfp inh 2%.
For CCCCCC(O)C=CC1C(O)CC(O)C1CC=CCCCC(=O)O (centres undefined) the results were PLK1 PBD block 1% and ALOX12 inh -11%.
`Cc1cccc2cc(C(c3nnnn3C3CCCC3)N3CCOCC3)c(=O)[nH]c12` (centres undefined) gave VDR inhibitor -8%, PLK1 PBD block -3%, ALOX12 inh -34% and Sfp inh -1%.
CCN(CC)C(=S)NC(=O)c1cccnc1 was read as VDR inhibitor -2%, PLK1 PBD block -18%, ALOX12 inh -20% and Sfp inh 50µM*.
`Cc1cc(S(=O)(=O)NCC(=O)O)ccc1F` gave VDR inhibitor -17%, PLK1 PBD block 21µM*, ALOX12 inh inconclusive and Sfp inh 9%.
For CC1=CC(C)(C)Nc2ccc(OC(=O)CN3C(=O)c4cccc5cccc(c45)C3=O)cc21 the results were VDR inhibitor inconclusive, PLK1 PBD block inconclusive, ALOX12 inh -21% and Sfp inh 40µM*.
Cc1ccc(NC2=C/C(=N/S(=O)(=O)c3cccs3)c3ccccc3C2=O)cc1C was read as VDR inhibitor -22%, PLK1 PBD block -4%, ALOX12 inh -26% and Sfp inh 18%.
`CNC(=O)c1nc(C)n(-c2ccc(Cl)cc2Cl)n1` gave VDR inhibitor inconclusive, PLK1 PBD block 3.8µM*, ALOX12 inh -10% and Sfp inh 13%.
N#Cc1c(N)n[nH]c1CCCNC(=O)c1cc(-c2ccco2)nc2ccccc12 was read as ALOX12 inh 20µM*.
Cc1nc2c(C(=O)NCCc3ccc(Cl)cc3)c[nH]n2c(=O)c1Cc1ccccc1F was read as VDR inhibitor -23% and ALOX12 inh inconclusive.
For Cc1ccc2[nH]c(=O)c(CN(CCc3ccccc3)C(c3nnnn3Cc3ccco3)C(C)C)cc2c1 (centres undefined) the results were VDR inhibitor -2%, PLK1 PBD block -3%, ALOX12 inh 11µM* and Sfp inh 18µM*.
For O=C(O)CCc1ccc(-c2cccs2)n1CCc1ccccc1 the results were VDR inhibitor -2%, PLK1 PBD block -18%, ALOX12 inh inconclusive and Sfp inh 20µM*.
For O=C(OCC(=O)N1CCCC1=O)c1cc(-c2ccco2)nc2ccccc12 the results were ALOX12 inh 5.6µM*.
Screening CCc1cc(C(=O)N2CCN(C)C3(CCC(=O)N(C)CC3)C2)n(C)n1 (centres undefined) returned ALOX12 inh 37%.
`CCCCC1=NN2C(=N)CC(=O)N=C2S1` gave VDR inhibitor -21%, PLK1 PBD block -2%, ALOX12 inh -9% and Sfp inh 6%.
CCc1cccc2nc3c(c([Si](CC)(CC)CC)c12)Cn1c-3cccc1=O was read as Sfp inh 79µM*.
For Cn1c(-c2ccccc2)c[n+]2c1-c1ccccc1C2 the results were VDR inhibitor 4%, PLK1 PBD block -5%, ALOX12 inh -2% and Sfp inh 5%.
Cc1cccc(N2CCN(C(=O)c3ccccc3NC(=O)C3=CSCCO3)CC2C)c1 (centres undefined) was read as VDR inhibitor inconclusive, PLK1 PBD block 24µM*, ALOX12 inh 3% and Sfp inh 10%.
`CC(=O)c1cn(CC(=O)Nc2cccc(C)c2C)c2ccccc12` gave VDR inhibitor 8%, PLK1 PBD block -12%, ALOX12 inh -8% and Sfp inh 45µM*.
Screening COCCn1c(C)cnc1CCNC(=O)Cc1cccc(F)c1 returned ALOX12 inh 36%.
`CC(C)(C)C1CCc2c(sc3nnn(CCOc4ccccc4)c(=O)c23)C1` (centres undefined) gave VDR inhibitor 12% and ALOX12 inh inconclusive.
For CSc1ccc(S(=O)(=O)N2CCC(C(=O)NCc3ccco3)CC2)cc1 the results were VDR inhibitor 5%, PLK1 PBD block -7%, ALOX12 inh -23% and Sfp inh 14%.
Cc1ccc(N/C=C/C(=O)c2cccs2)cc1C was read as VDR inhibitor 10%, PLK1 PBD block -7%, ALOX12 inh -8% and Sfp inh 50µM*.

From PubChem
